Compounds with a hit are over-represented: about 3.9% of the library has one in this group of screens.
HepG2 viability: HepG2 cytotoxicity, counter-screen for TGF-b inhibitors; HepG2 CAGA-GFP viability, ATP luminescence, 18 h; Potency, µM (top dose mostly 46.1 µM), for inactives: at the top dose activity change, negative = cytotoxicity, usual class: cytotoxic; 0.76% of 410,000 active; AID 588856
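HepG2 CAGA-GFP cells (1000/well, DMEM with 1% FBS) received compound, then TGF-beta at 500 pg/mL final, and were incubated 18 hours at 37 degrees C. Viability was read by CellTiter-Glo luminescence. Media-only wells were set as complete cell-killing and DMSO as no toxicity.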
ATXN viability: viability counter-screen for ATXN expression inhibitors | S2 cells (HEK-293 line with an ATXN2-luciferase reporter) viability, CellTiter-Fluor protease fluorescence, 24 h | Potency, µM (highest dose often 56.7 µM), usual class: cytotoxic | 0.49% of 400,000 active | AID 651635; also: nearly all actives have a fitted effect of over 40% in size
ATXN2 expr inh: ATXN2 expression inhibition | 0.72% of 360,000 active | Potency, µM (top dose mostly 57 µM), for the others: at the top dose activity change, negative = inhibition, most hits filed as inhibitors | HEK-293 ATXN2-luciferase reporter, luminescence, 24 h; also: % is scaled to controls: 0 for no effect and ±100 for the full control effect; nearly all actives have a fitted effect of over 55% in size
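qHTS (up to 57 uM final) was run with 24 h compound exposure of reporter cells at 37 °C. Each well was multiplexed: SteadyGlo luminescence measured ATXN2-luciferase expression after a fluorogenic Gly-Phe-AFC viability readout (25 uM final).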
HT1080 IDH1KD tx: kills HT-1080 cells with IDH1 knockdown | HT-1080 IDH1 knockdown viability, ATP luminescence, 48 h | Potency, µM (doses to about 46.1 µM), for inactives: at the highest dose activity, negative = toxicity, usual class: cytotoxic | 2% of 360,000 active | AID 686971;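 also: 0% = DMSO wells and -100% = cell-free medium wells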
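Cytotoxicity counter-line: IDH1KD HT-1080, 48 h, CellTiter-Glo. Curves classed by r2, magnitude and activity.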
TGFb inhibitor: TGF-b pathway inhibition | HepG2 CAGA-GFP TGF-b/SMAD3 reporter, GFP fluorescence, 18 h; TGF-beta stimulated, 500 pg/mL final | Potency, µM (titrated, usually from 46.1 µM), without a hit: at the highest dose activity, negative = inhibition, actives largely listed as inhibitors | 1.2% of 410,000 active; also: % is scaled to controls: 0 for no effect and ±100 for the full control effect; nearly all actives have a fitted effect of over 65% in size
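TGF-beta reporter screen: HEPG2 CAGA-GFP, 1% FBS, 500 pg/mL TGF-beta final, 18 h; per-cell GFP summed per well; curves fitted and categorized by class.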
HT1080NT lethal: kills 2HG-producing HT-1080-NT fibrosarcoma cells | Potency, µM (titrated, usually from 46.1 µM), for the others: top-dose activity, negative = less viability, most hits filed as cytotoxic | HT-1080-NT fibrosarcoma viability, CellTiter-Glo ATP luminescence, 48 h | 1.6% of 360,000 active | AID 686970;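 also: NT is the 2HG producing partner of a matched IDH1 knockdown line; 0% = DMSO-treated cells and -100% = media-only wells without cells; nearly all actives have a fitted effect of over 55% in size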
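Compounds were tested in concentration-response format on HT-1080-NT cells for 48 hours at 37 degrees C. Cell viability came from CellTiter-Glo luminescence; curves were classified by r2, response magnitude and activity.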
Starred values were filed as active, the others as inactive; i = inactive; ? = inconclusive; . = no result shown; ! = not confirmed by another sample. Calls follow the shape of the dose curve; as a rule, active = well fitted curve in the direction sought with a large enough effect; inconclusive = small, poorly fitted or top-dose-only effect, or another doubt; inactive = no such curve, though single readings can be large; an effect the other way counts as inactive or inconclusive. Potency is read from the fitted curve at half-maximal effect.

SMILES	HepG2 viability	ATXN viability	ATXN2 expr inh	HT1080 IDH1KD tx	TGFb inhibitor	HT1080NT lethal
COc1ccccc1N1CCN(C(=O)c2cnc(N3CCCCC3)c3ccccc23)CC1	-25.8%	.	.	.	?	.
Cc1ccc2nc(Cl)c(/C=C/C(=O)c3ccco3)cc2c1	-27.8%	i	14.9%	-19.7%	12.6µM*	?
CCOc1ccc(N2CC(c3nc4ccccc4n3CCCOc3ccccc3)CC2=O)cc1 (configuration not stated)	-7.9%	.	?	.	11.2µM*	.
CCN1CCN(Cc2ccc(NC(=O)c3cc(NC(=O)c4nccnc4N)cc(OC)c3)cc2C(F)(F)F)CC1	-30.2%	?	?	-5.3%	?	-21.3%
CCCCc1ccc(-n2nc3ccc(NC(=O)c4cc5ccccc5o4)cc3n2)cc1	-97.8%	22.4µM*	?	.	?	.
O=C(C[N+]12CN3CN(CN(C3)C1)C2)c1ccc(Cl)cc1	-18.1%	.	.	.	1.4%	.
NC(=O)c1ncn([C@@H]2O[C@H](CO)[C@@H](O)[C@@H]2O)c1N	.	.	-13.5%	.	.	.
CN(CCCC(=O)O)c1ccc(N=Nc2ccc([N+](=O)[O-])cc2)cc1	-27.3%	14.1µM*	.	-22.2%	-2.7%	-3.9%
CN(C)CCC(=O)N1c2ccccc2Sc2ccc(Cl)cc21	-13.3%	i	-12.9%	?	-15.3%	-3.5%
COc1cc(/C=C/C(=O)/C=C(O)/C=C/c2ccc(O)c(OC)c2)ccc1O	-18.1%	?	?	?	?	?
CN(C)CCCN(C(=O)C1=COCCO1)c1nc2ccc(Br)cc2s1	-73.0%	?	?	23.1µM*	?	20.6µM*
Cc1cc(C)c(NC(=O)Nc2ccccc2C)c(Cl)c1	1.26µM*	i	.	11.0%	-7.0%	24.8%
COc1cc(OC)c2nc(-c3cc4c(c(OC)c3)OCCN(C(=O)C(C)c3n[nH]c(=O)c5ccccc35)C4)cc(C)c2c1 (configuration not stated)	.	i	.	.	.	.
CC1=Nc2cc(C(=O)NCCN3CCOCC3)ccc2Sc2c(C)ccc(C)c21	-62.1%	i	.	?	15.8µM*	?
CSc1ccc(COC(=O)c2cc([N+](=O)[O-])ccc2N2CCOCC2)cc1	-11.0%	i	-7.4%	0.184µM*	?	?
Cc1ccc(Sc2ccc(N3CCCC(C(=O)Nc4ccc(F)cc4)C3)nn2)cc1 (configuration not stated)	-5.3%	?	-17.8%	.	?	.
CCNC(=O)C1CCN(Cc2cc3ccccc3n2Cc2ccc(C)cc2)CC1	-26.2%	i	-11.3%	.	-4.3%	.
CCS(=O)(=O)c1ncc(Cl)c(C(=O)Nc2c(C(=O)Nc3cccc(C)c3)oc3ccccc23)n1	-19.7%	?	8.1%	.	0.891µM*	.
COc1cc(C(CCN2CCCCC2)c2c(OC)cc(OC)c3c(-c4ccccc4)cc(=O)oc23)cc(OC)c1OC (configuration not stated)	-80.1%	25.1µM*	?	-21.3%	?	-14.3%
Oc1cccc(Nc2nc(NCC3CCCO3)c3ccccc3n2)c1 (configuration not stated)	-26.7%	?	-21.8%	-22.6%	?	?
CSCCC(c1nnnn1-c1c(C)cccc1C)N1CCN(C/C=C/c2ccccc2)CC1 (configuration not stated)	-44.3%	i	-27.0%	?	?	?
CCOC(=O)c1ccc(N=Nc2c(C)[nH]n(-c3ccccc3)c2=O)cc1	7.0%	i	.	8.0%	24.6%	4.5%
COc1cccc(OCc2nc3ccccc3n2Cc2ccccc2C)c1	-30.3%	i	-16.2%	.	?	.
Cc1ccc(NC(=O)C(=O)NCC(c2ccc3c(c2)OCO3)N2CCN(c3ccccc3)CC2)cc1 (configuration not stated)	-6.4%	i	1.5%	.	1.6%	.
Cc1ccc(Cl)cc1N1CCN(C(=O)CCS(=O)(=O)c2ccc3c(c2)oc(=O)n3C)CC1	-3.6%	i	-1.6%	.	-20.7%	.
SMILES	HepG2 viability	ATXN viability	ATXN2 expr inh	HT1080 IDH1KD tx	TGFb inhibitor	HT1080NT lethal
Cn1cc(CN2CCC(C(=O)NC(c3ccc(F)cc3)c3ccc4ccccc4n3)CC2)c2ccccc21 (configuration not stated)	10µM*	28.2µM*	28.2µM*	16.4µM*	?	23.1µM*
CCCCN1CC(c2nc3ccccc3n2CCCCOc2ccc(C)c(C)c2)CC1=O (configuration not stated)	-102.5%	.	?	.	11.2µM*	.
COc1ccc(CNC(=O)CCCn2c(=O)c3cccn3c3ccc(F)cc32)cc1OC	-20.8%	.	.	.	0.0%	.
Nc1ccc(S(=O)(=O)NNC(=O)C(=O)NNc2ccccc2)cc1	-10.4%	i	-12.4%	?	-17.5%	10.3µM*
CCC(C)N(CC(=O)Nc1cccc(C)c1C)C(=O)CCl (configuration not stated)	-49.1%	.	2.99µM*	1.03µM*	22.4µM*	1.64µM*
O=C(NCc1cccnc1)c1ccc(NC(=O)c2ccc(Br)cc2)cc1	-20.3%	i	0.1%	5.8µM*	-10.0%	11.6µM*
CC[N+](CC)(CC)c1ccc(/C=C/c2ccc3ccccc3n2)cc1	10µM*	.	.	.	6.31µM*	.
Cc1ccc2nc(-c3ccc(NC(=O)CSc4nc(N)cc(=O)[nH]4)cc3)sc2c1	0.4%	i	79.8%	11.6µM*	16.1%	9.2µM*
Oc1cccc(/C=N/NC(=S)NCCN2CCOCC2)c1O	-2.6%	i	.	-3.9%	-12.2%	2.3%
COc1cccc(-n2ccnc2SCC(=O)Nc2ccc(Cl)c(Cl)c2)c1	0.9%	.	.	.	-21.4%	.
O=C(CCc1nc(-c2ccccc2F)no1)Nc1ccc(Oc2ccccc2)cc1	-8.6%	?	46.1%	16.4µM*	?	14.6µM*
CN(C)c1ccc(/C=C/c2ccc3ccccc3n2)cc1	5.62µM*!	.	.	?	28.8%	?
Cc1sc(NC(=S)NC(=O)c2ccco2)c(C(N)=O)c1C	4.1%	?	-3.4%	?	4.2%	3.5%
Cc1ccc(-c2csc(NC(=O)CSc3nc4ccccc4c(=O)n3CCCN(C)C)n2)cc1	-102.7%	?	?	23.1µM*	?	?
Cc1cccc(N(C)S(=O)(=O)c2nnc(NC(=O)C(C)(C)C)s2)c1	-13.3%	.	.	.	-44.4%	.
COc1ccc(-n2c(C)c([N+](=O)[O-])c3ccc(O)cc32)cc1	.	.	37.0%	.	.	.
